Bioassay records as filed in PubChem.
Pf Dd2 inh: P. falciparum Dd2 growth inhibition; AID 1159554; activity change, % at 10 µM; 2.3% of 94,000 active; SYBR Green, 72 h; stronger effect = lower value; in the data active = activity change below about -80%; inconclusive = no clear call, values can overlap the other calls
C diff growth: blocks growth of Clostridium difficile. 0.25% of 86,000 active. growth activity, negative = inhibition, % at 16 µg/mL (by protocol). Clostridium difficile clinical isolate growth, OD600, 24 h; stronger effect = lower value;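 active = mean growth activity at or below -80% and every replicate also at or below -80%; inconclusive = mean at or below -80% but some replicate above -80%; inactive = mean growth activity above -80%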
T cruzi growth-1: blocks T. cruzi growth in NIH3T3 culture; T. cruzi beta-gal in NIH3T3, GalScreen luminescence, 90 h; inhibition, % at 8.34 µM; 5.9% of 77,000 active; AID 624255;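 active = mean inhibition above about 93%, with at least 55% of replicates each passing it, limit read from the data, passing the limit was not always enough; inconclusive = only one of those two conditions holds; inactive = neither condition holds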
T cruzi growth-2: inhibitors of T. cruzi proliferation. shares compounds with T cruzi growth-1. T. cruzi beta-gal in NIH3T3, GalScreen luminescence, 90 h. inhibition, % at 8.35 µM. 72% of 5,600 active. AID 651739;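 active = mean replicate inhibition above about 95% and at least 55% of replicates individually reaching it, limit read from the data; inconclusive = only one of the two criteria is met; inactive = neither criterion is met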
T cruzi growth-3: blocks T. cruzi growth in NIH3T3 host cells; shares compounds with T cruzi growth-1; T. cruzi beta-gal in NIH3T3, GalScreen luminescence, 90 h; inhibition, % at 2.09 µM; 21% of 5,600 active;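 active = mean inhibition above about 95%, with at least 55% of replicates also reaching it, limit read from the data; inconclusive = meets just one of the two conditions; inactive = meets neither condition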
3T3 cytotox: NIH/3T3 (mouse) viability loss; AID 651742; NIH/3T3 viability, CellTiter-Glo ATP luminescence, 90 h; cytotoxicity (signal decrease), % at 8.35 µM; shares compounds with T cruzi growth-1; 14% of 5,600 active;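 active = mean signal decrease across replicates above about 35% based on untreated-well scatter, with enough replicates individually passing, limit read from the data; inconclusive = no rule stated though some were filed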
3T3 cytotox 2: kills mouse NIH/3T3 fibroblasts; shares compounds with T cruzi growth-1; inhibition, % at 24.9 µM; AID 651744; NIH/3T3 viability, CellTiter-Glo ATP luminescence, 90 h; 56% of 5,600 active;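 active = mean loss of cell viability signal at or above a set limit, and enough replicates individually reaching it; inconclusive = meets only the mean limit or only the replicate share; inactive = meets neither condition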
Hits are given with their value; i = inactive; ? = inconclusive; nt = no result given. Shown are actives, neighbours in structure and some others; about 6.7% of the full set was active somewhere.

SMILES	Pf Dd2 inh	C diff growth	T cruzi growth-1	T cruzi growth-2	T cruzi growth-3	3T3 cytotox	3T3 cytotox 2
N#C[C@@H]1[C@@H](c2ccc(C3=CCCCC3)cc2)[C@H](CO)N1C(=O)c1ccccn1	i	i	i	nt	nt	nt	nt
CNC[C@@H]1Oc2c(NC(=O)Nc3ccc(C(F)(F)F)cc3)cccc2C(=O)N([C@@H](C)CO)C[C@@H]1C	i	i	i	nt	nt	nt	nt
Cc1ccccc1S(=O)(=O)N1CC(=O)N2[C@H](C1)[C@H](c1ccc(C#CCC3CCCC3)cc1)[C@@H]2CO	i	i	nt	nt	nt	nt	nt
C[C@@H]1CN([C@H](C)CO)C(=O)c2cc(NC(=O)Nc3ccc4c(c3)OCO4)ccc2O[C@H]1CN(C)S(C)(=O)=O	i	nt	i	nt	nt	nt	nt
CC(=O)N(C)C[C@H]1Oc2cc(C#CC3CCCC3)ccc2S(=O)(=O)N([C@H](C)CO)C[C@H]1C	i	i	102	96	i	i	62
CCCN1[C@H](C(=O)N(C)C)[C@@H](CO)[C@@H]2Cn3c(ccc(-c4cccc(F)c4)c3=O)[C@@H]21	i	i	i	nt	nt	nt	nt
C[C@H](CO)N1C[C@H](C)[C@H](CN(C)Cc2ccc(C(=O)Nc3ccccc3N)cc2)Oc2c(NC(=O)C3CCCCC3)cccc2C1=O	?	i	i	nt	nt	nt	nt
COCC#Cc1ccc2c(c1)O[C@H](CN(C)Cc1cccnc1)[C@@H](C)CN([C@@H](C)CO)S2(=O)=O	i	i	104.9	96.9	i	i	64.3
COCC(=O)N(C)C[C@@H]1Oc2ncc(-c3ccccc3F)cc2C(=O)N([C@@H](C)CO)C[C@@H]1C	i	i	nt	nt	nt	nt	nt
COc1ccc(CN(C)C[C@H]2OCCCC[C@@H](C)Oc3ccc(NC(=O)C4CCCCC4)cc3C(=O)N([C@H](C)CO)C[C@H]2C)cc1	i	nt	103.7	102.4	i	i	96.1
CCC(=O)Nc1ccc2c(c1)C(=O)N(C)[C@@H]1CC[C@@H](CC(=O)NCCCN(C)C)O[C@@H]1CO2	i	i	i	nt	nt	nt	nt
O=S(=O)(c1ccccc1)N1CCCCN2[C@H](CO)[C@H](c3ccc(C#Cc4ccccc4)cc3)[C@@H]2C1	i	i	i	nt	nt	nt	nt
CCS(=O)(=O)N1CCCCN2[C@H](CO)[C@H](c3ccc(-c4ccc(C#N)cc4)cc3)[C@H]2C1	i	i	114	96	i	i	52
CCS(=O)(=O)N1CCCCN2[C@H](CO)[C@H](c3ccc(C#Cc4ccccc4OC)cc3)[C@@H]2C1	i	i	112.0	105.9	i	42.0	51.2
N#C[C@@H]1[C@H](c2ccc(C#CC3CCCC3)cc2)[C@H](CO)N1C(=O)Nc1ccc(F)cc1	i	i	i	nt	nt	nt	nt
C[C@H]1CN([C@@H](C)CO)C(=O)Cc2cc(NC(=O)C3CCCCC3)ccc2O[C@@H]1CN(C)Cc1ccc(-c2ccccc2)cc1	i	i	99	104	i	i	i
COc1cccc(NC(=O)N(C)C[C@H]2Oc3ncc(C#Cc4ccncc4)cc3C(=O)N([C@@H](C)CO)C[C@@H]2C)c1	i	i	nt	nt	nt	nt	nt
O=C(C[C@@H]1C[C@@H]2c3cc(NC(=O)CC4CC4)ccc3O[C@@H]2[C@@H](CO)O1)NCc1cccnc1	i	i	99.9	112.9	i	i	i
COc1ccc(NC(=O)Nc2ccc3c(c2)C(=O)N([C@@H](C)CO)C[C@@H](C)[C@@H](CN(C)Cc2ccc(Cl)c(Cl)c2)OCCCC[C@@H](C)O3)cc1	-80	i	126	96	114	i	i
C/C=C/c1cnc2c(c1)C(=O)N([C@@H](C)CO)C[C@@H](C)[C@H](CN(C)S(=O)(=O)c1ccccc1)O2	i	i	i	nt	nt	nt	nt
N#C[C@H]1[C@@H](c2ccccc2)[C@H](CO)N1C(=O)c1cc(Cl)cc(Cl)c1	i	i	?	?	i	i	i
C[C@H]1CN([C@@H](C)CO)C(=O)c2cccc(NC(=O)Nc3ccc(F)cc3)c2O[C@H]1CN(C)C	i	i	nt	nt	nt	nt	nt
Cc1ccc(S(=O)(=O)NCC[C@@H]2CC[C@@H](NC(=O)c3cccnc3)[C@H](CO)O2)cc1	i	i	i	nt	nt	nt	nt
O=C(NCCN1CCCC1)[C@@H]1[C@@H](CO)[C@@H]2Cn3c(cccc3=O)[C@H]1N2C(=O)NC1CCCC1	i	i	nt	nt	nt	nt	nt
COc1ccc(S(=O)(=O)Nc2ccc3c(c2)C(=O)N([C@H](C)CO)C[C@H](C)[C@@H](CN(C)Cc2ccc(C(F)(F)F)cc2)OCCCC[C@@H](C)O3)cc1	i	i	98	102	i	i	84
SMILES	Pf Dd2 inh	C diff growth	T cruzi growth-1	T cruzi growth-2	T cruzi growth-3	3T3 cytotox	3T3 cytotox 2
Cc1ccc(S(=O)(=O)N2CC[C@H]3[C@H](CO)Nc4ccc(-c5ccccc5F)cc4[C@H]32)cc1	i	i	?	102.9	i	46.4	84.8
C[C@H](CO)N1C[C@H](C)[C@H](CN(C)Cc2ccc3c(c2)OCO3)Oc2ccc(NC(=O)Nc3cccc4ccccc34)cc2CC1=O	i	i	i	nt	nt	nt	nt
COc1ccc(S(=O)(=O)N2CC[C@H]3[C@H](CO)Nc4ccc(C#Cc5ccccc5OC)cc4[C@H]32)cc1	i	i	nt	nt	nt	nt	nt
C[C@@H]1CCCCO[C@@H](CN(C)S(=O)(=O)c2ccc(F)cc2)[C@@H](C)CN([C@H](C)CO)C(=O)c2cc(NC(=O)Nc3ccc4c(c3)OCO4)ccc2O1	i	i	i	nt	nt	nt	nt
CC(C)NC(=O)N(C)C[C@H]1Oc2ncc(-c3cncnc3)cc2C(=O)N([C@H](C)CO)C[C@@H]1C	i	i	nt	nt	nt	nt	nt
CN1CCN(C(=O)C[C@@H]2CC[C@H]3[C@@H](COC[C@@H](O)CN3CC3CCCC3)O2)CC1	i	i	nt	nt	nt	nt	nt
C[C@@H]1CN([C@@H](C)CO)C(=O)c2c(c3ccccc3n2C)-c2ccccc2CO[C@@H]1CN(C)S(=O)(=O)c1ccccc1F	i	i	i	nt	nt	nt	nt
Cc1ccc(S(=O)(=O)Nc2ccc3c(c2)C(=O)N([C@@H](C)CO)C[C@H](C)[C@@H](CN(C)C(=O)Cc2ccccc2)OCCCC[C@@H](C)O3)cc1	i	nt	?	106	i	i	i
C[C@@H]1CN([C@H](C)CO)S(=O)(=O)c2ccc(-c3ccncc3)cc2O[C@H]1CN(C)C(=O)Nc1ccc(C(F)(F)F)cc1	i	i	?	106	i	38	73
CC(C)NC(=O)N1[C@@H](C#N)[C@H](c2ccc(C#CC3CC3)cc2)[C@@H]1CO	i	i	104.4	105.1	?	i	57.5
Cc1ccccc1S(=O)(=O)N1CCCCN2[C@H](CO)[C@@H](c3ccc(-c4cccnc4)cc3)[C@@H]2C1	i	i	i	nt	nt	nt	nt
C[C@@H]1CN([C@H](C)CO)C(=O)c2cc(C#CC3CCCC3)cnc2O[C@H]1CN(C)C(=O)Nc1ccccc1	i	i	99.2	104.0	i	i	i
O=C(C[C@H]1CC[C@@H]2[C@H](COC[C@@H](O)CN2S(=O)(=O)c2ccccc2)O1)Nc1ccc(-c2ccccc2)cc1	i	nt	i	nt	nt	nt	nt
CC(C)C#Cc1ccc2c(c1)O[C@H](CN(C)C(=O)C1CCC1)[C@H](C)CN([C@@H](C)CO)S2(=O)=O	i	nt	i	nt	nt	nt	nt
